Source: PMC7862700, “An all-to-all approach to the identification of sequence-specific readers for epigenetic DNA modifications on cytosine”

molecular target: T1, ETV3L (Homo sapiens, UniProt Q6ZN32 1-361); test: DAPPL (digital affinity profiling via proximity ligation, sequencing); 10 mM Tris-HCl pH 7.5, 50 mM NaCl, 1 mM DTT, 4% glycerol, room temperature, 30 min; GST-TFs on glutathione beads, 16-mer random dsDNA library, 0.1% formaldehyde crosslink after washing; high values mean tight binding; details: protein: recombinant; tags: N-terminal GST; dsDNA, one strand shown
T1 sequence: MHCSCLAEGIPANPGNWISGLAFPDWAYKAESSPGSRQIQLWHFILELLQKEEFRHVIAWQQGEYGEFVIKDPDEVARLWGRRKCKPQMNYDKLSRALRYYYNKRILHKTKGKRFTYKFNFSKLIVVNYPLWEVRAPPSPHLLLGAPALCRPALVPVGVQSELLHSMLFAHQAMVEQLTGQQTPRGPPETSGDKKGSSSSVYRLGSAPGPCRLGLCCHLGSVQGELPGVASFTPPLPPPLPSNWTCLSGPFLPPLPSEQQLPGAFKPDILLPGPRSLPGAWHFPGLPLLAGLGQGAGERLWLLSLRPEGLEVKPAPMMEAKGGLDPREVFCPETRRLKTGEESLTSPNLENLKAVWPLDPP
Procedure, shortened: (§1)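 Beads coated with glutathione captured GST-fused human transcription factors that had been expressed in yeast, and the factors were then given DNA barcodes and pooled with a tag-only sample. The pools were incubated with 200 nmole of a random double-stranded 16-mer DNA library in Tris/NaCl/DTT/glycerol buffer for 30 min at room temperature, washed, crosslinked with 0.1% formaldehyde and proximity-ligated with BsaI/T4 ligase at 37 °C for 1 h. PCR amplification and Illumina NextSeq500 sequencing came last. Binding signal is each hexamer's read frequency for a factor divided by its frequency for the tag-only sample.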

Sequence | binding signal
TCTTTT | 1.54 fold enrichment (6-mer frequency, TF over GST control)
ACGAAC | 1.07 fold enrichment (6-mer frequency, TF over GST control)
CTGATC | 1.36 fold enrichment (6-mer frequency, TF over GST control)
CGATAA | 1.09 fold enrichment (6-mer frequency, TF over GST control)
GTTCCA | 1.04 fold enrichment (6-mer frequency, TF over GST control)
TCTGAC | 1.04 fold enrichment (6-mer frequency, TF over GST control)
AAGCTC | 1.2 fold enrichment (6-mer frequency, TF over GST control)
GTTATG | 1.11 fold enrichment (6-mer frequency, TF over GST control)
TTTTTT | 1.18 fold enrichment (6-mer frequency, TF over GST control)
TTGAGC | 1.06 fold enrichment (6-mer frequency, TF over GST control)
CACCTT | 1.14 fold enrichment (6-mer frequency, TF over GST control)
CCTACA | 1.35 fold enrichment (6-mer frequency, TF over GST control)
GAACTT | 1.58 fold enrichment (6-mer frequency, TF over GST control)
CACACT | 1.12 fold enrichment (6-mer frequency, TF over GST control)
TCCCTT | 1.64 fold enrichment (6-mer frequency, TF over GST control)
AGTTCC | 2.15 fold enrichment (6-mer frequency, TF over GST control)
TCCCCG | 1.17 fold enrichment (6-mer frequency, TF over GST control)
TCTCGC | 1.81 fold enrichment (6-mer frequency, TF over GST control)
TAATGA | 1.24 fold enrichment (6-mer frequency, TF over GST control)
CCCACA | 1.1 fold enrichment (6-mer frequency, TF over GST control)

Sequence | binding signal
TTAATC | 1.21 fold enrichment (6-mer frequency, TF over GST control)
TGCTTG | 1.13 fold enrichment (6-mer frequency, TF over GST control)
GTTACA | 1.06 fold enrichment (6-mer frequency, TF over GST control)
AGTTTC | 1.33 fold enrichment (6-mer frequency, TF over GST control)
CTCATA | 1.3 fold enrichment (6-mer frequency, TF over GST control)
GTTTTG | 1.16 fold enrichment (6-mer frequency, TF over GST control)
CCCGGA | 2.8 fold enrichment (6-mer frequency, TF over GST control)
CCTCCG | 1.65 fold enrichment (6-mer frequency, TF over GST control)
TCTGTT | 1.32 fold enrichment (6-mer frequency, TF over GST control)
ATACGG | 1.15 fold enrichment (6-mer frequency, TF over GST control)
TAACTC | 1.12 fold enrichment (6-mer frequency, TF over GST control)
AATGGG | 1.15 fold enrichment (6-mer frequency, TF over GST control)
GCCGAC | 1.29 fold enrichment (6-mer frequency, TF over GST control)
TTTGTG | 1.12 fold enrichment (6-mer frequency, TF over GST control)
ATGATT | 1.24 fold enrichment (6-mer frequency, TF over GST control)
CTACCC | 1.32 fold enrichment (6-mer frequency, TF over GST control)
AGGAAG | 1.33 fold enrichment (6-mer frequency, TF over GST control)
CACCGA | 1.02 fold enrichment (6-mer frequency, TF over GST control)
AAAAGG | 1.1 fold enrichment (6-mer frequency, TF over GST control)
TCCCAA | 1.23 fold enrichment (6-mer frequency, TF over GST control)

molecular target: T2, ETS2 (Homo sapiens, UniProt P15036 1-469); test: as above; details: protein: recombinant; tags: N-terminal GST; dsDNA, one strand shown
T2 sequence: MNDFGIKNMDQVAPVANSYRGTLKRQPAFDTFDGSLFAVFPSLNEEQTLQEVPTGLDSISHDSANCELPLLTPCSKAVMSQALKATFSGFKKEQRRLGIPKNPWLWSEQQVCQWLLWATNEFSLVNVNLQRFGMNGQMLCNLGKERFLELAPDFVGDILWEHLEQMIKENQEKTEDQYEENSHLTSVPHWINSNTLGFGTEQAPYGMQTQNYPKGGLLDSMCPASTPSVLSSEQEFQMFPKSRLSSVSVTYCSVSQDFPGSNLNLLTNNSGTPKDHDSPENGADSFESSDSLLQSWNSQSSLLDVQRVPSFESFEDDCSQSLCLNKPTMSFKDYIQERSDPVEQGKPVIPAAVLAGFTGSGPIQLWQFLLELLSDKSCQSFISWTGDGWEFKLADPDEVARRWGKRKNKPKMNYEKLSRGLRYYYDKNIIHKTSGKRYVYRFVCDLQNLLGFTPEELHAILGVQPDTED
Procedure, shortened: as §1

Sequence | binding signal
TCTTTT | 1.47 fold enrichment (6-mer frequency, TF over GST control)
ACGAAC | 1.22 fold enrichment (6-mer frequency, TF over GST control)
CTGATC | 1.42 fold enrichment (6-mer frequency, TF over GST control)
CGATAA | 1.14 fold enrichment (6-mer frequency, TF over GST control)
GTTCCA | 1.13 fold enrichment (6-mer frequency, TF over GST control)
TCTGAC | 1.2 fold enrichment (6-mer frequency, TF over GST control)
AAGCTC | 1.13 fold enrichment (6-mer frequency, TF over GST control)
GTTATG | 1.1 fold enrichment (6-mer frequency, TF over GST control)
TTTTTT | 1.09 fold enrichment (6-mer frequency, TF over GST control)
TTGAGC | 1.03 fold enrichment (6-mer frequency, TF over GST control)
CACCTT | 1.24 fold enrichment (6-mer frequency, TF over GST control)
CCTACA | 1.19 fold enrichment (6-mer frequency, TF over GST control)
GAACTT | 1.61 fold enrichment (6-mer frequency, TF over GST control)
CACACT | 1.14 fold enrichment (6-mer frequency, TF over GST control)
TCCCTT | 1.67 fold enrichment (6-mer frequency, TF over GST control)
AGTTCC | 2.17 fold enrichment (6-mer frequency, TF over GST control)
TCCCCG | 1.11 fold enrichment (6-mer frequency, TF over GST control)
TCTCGC | 1.91 fold enrichment (6-mer frequency, TF over GST control)
TAATGA | 1.2 fold enrichment (6-mer frequency, TF over GST control)
CCCACA | 1.13 fold enrichment (6-mer frequency, TF over GST control)

Sequence | binding signal
TTAATC | 1.29 fold enrichment (6-mer frequency, TF over GST control)
TGCTTG | 1.14 fold enrichment (6-mer frequency, TF over GST control)
GTTACA | 1.2 fold enrichment (6-mer frequency, TF over GST control)
AGTTTC | 1.3 fold enrichment (6-mer frequency, TF over GST control)
CTCATA | 1.35 fold enrichment (6-mer frequency, TF over GST control)
GTTTTG | 1.1 fold enrichment (6-mer frequency, TF over GST control)
CCCGGA | 2.98 fold enrichment (6-mer frequency, TF over GST control)
CCTCCG | 1.31 fold enrichment (6-mer frequency, TF over GST control)
TCTGTT | 1.48 fold enrichment (6-mer frequency, TF over GST control)
ATACGG | 1.22 fold enrichment (6-mer frequency, TF over GST control)
TAACTC | 1.25 fold enrichment (6-mer frequency, TF over GST control)
AATGGG | 1.19 fold enrichment (6-mer frequency, TF over GST control)
GCCGAC | 1.15 fold enrichment (6-mer frequency, TF over GST control)
TTTGTG | 1.11 fold enrichment (6-mer frequency, TF over GST control)
ATGATT | 1.18 fold enrichment (6-mer frequency, TF over GST control)
CTACCC | 1.38 fold enrichment (6-mer frequency, TF over GST control)
AGGAAG | 1.5 fold enrichment (6-mer frequency, TF over GST control)
CACCGA | 1.12 fold enrichment (6-mer frequency, TF over GST control)
AAAAGG | 1.11 fold enrichment (6-mer frequency, TF over GST control)
TCCCAA | 1.12 fold enrichment (6-mer frequency, TF over GST control)

molecular target: T3, SPDEF (Homo sapiens, UniProt O95238 1-335); test: as above; details: protein: recombinant; tags: N-terminal GST; dsDNA, one strand shown
T3 sequence: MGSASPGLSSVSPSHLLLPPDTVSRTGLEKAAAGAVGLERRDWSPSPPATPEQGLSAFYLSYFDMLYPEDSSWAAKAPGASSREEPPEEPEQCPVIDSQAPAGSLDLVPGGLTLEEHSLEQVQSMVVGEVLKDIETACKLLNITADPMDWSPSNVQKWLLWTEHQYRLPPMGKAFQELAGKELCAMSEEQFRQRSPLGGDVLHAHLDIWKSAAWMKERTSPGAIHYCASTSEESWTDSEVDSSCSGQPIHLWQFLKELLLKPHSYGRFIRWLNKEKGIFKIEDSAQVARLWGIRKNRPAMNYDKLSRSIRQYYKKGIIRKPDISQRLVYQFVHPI
Procedure, shortened: as §1

Sequence | binding signal
TCTTTT | 1.4 fold enrichment (6-mer frequency, TF over GST control)
ACGAAC | 1.13 fold enrichment (6-mer frequency, TF over GST control)
CTGATC | 1.33 fold enrichment (6-mer frequency, TF over GST control)
CGATAA | 1.02 fold enrichment (6-mer frequency, TF over GST control)
GTTCCA | 1.1 fold enrichment (6-mer frequency, TF over GST control)
TCTGAC | 1.14 fold enrichment (6-mer frequency, TF over GST control)
AAGCTC | 1.06 fold enrichment (6-mer frequency, TF over GST control)
GTTATG | 1.12 fold enrichment (6-mer frequency, TF over GST control)
TTTTTT | 1.22 fold enrichment (6-mer frequency, TF over GST control)
TTGAGC | 1.02 fold enrichment (6-mer frequency, TF over GST control)
CACCTT | 1.31 fold enrichment (6-mer frequency, TF over GST control)
CCTACA | 1.17 fold enrichment (6-mer frequency, TF over GST control)
GAACTT | 1.61 fold enrichment (6-mer frequency, TF over GST control)
CACACT | 1.13 fold enrichment (6-mer frequency, TF over GST control)
TCCCTT | 1.61 fold enrichment (6-mer frequency, TF over GST control)
AGTTCC | 2.56 fold enrichment (6-mer frequency, TF over GST control)
TCCCCG | 1.14 fold enrichment (6-mer frequency, TF over GST control)
TCTCGC | 1.63 fold enrichment (6-mer frequency, TF over GST control)
TAATGA | 1.11 fold enrichment (6-mer frequency, TF over GST control)
CCCACA | 1.22 fold enrichment (6-mer frequency, TF over GST control)
